Source: PubChem BioAssay
Pol III holo inh: inhibitors of bacterial DNA polymerase III holoenzyme; reconstituted DNA polymerase III holoenzyme replication, biochemical; Potency, µM (titrated, usually from 57.1 µM), for inactives: at the highest dose activity change, negative = inhibition; actives 0.25% (n = 71,000); further: potency means the concentration at half of the fitted maximal effect; on the % scale 0 is the no-effect control and ±100 the full control effect
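Reconstituted *E. coli* holoenzyme (0.35 nM Pol III, 1 nM beta, 154 nM SSB, 2 nM primase) was preincubated with compound for 15 min at RT. Synthesis on 1.4 nM ssM13Gori ran 35 min, then was stopped with PicoGreen/EDTA and read as dsDNA fluorescence.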
ERK AVP block: inhibitors of vasopressin-stimulated ERK signaling pathway. HEK293-V1b, vasopressin-stimulated pERK AlphaScreen. Potency, µM (titrated, usually from 57.5 µM), inactives show at the top dose activity, negative = inhibition, actives largely listed as inhibitors. actives 0.99% (n = 72,000). AID 995; further: potency means the concentration at half of the fitted maximal effect; on the % scale 0 is the no-effect control and ±100 the full control effect; nearly all actives have a fitted effect of over 55% in size
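HEK293 cells stably expressing V1b receptor, seeded overnight in 1% FBS, were treated with compounds for 30 min at 37C, then stimulated 5 min with 25 nM vasopressin; phospho-ERK read by AlphaScreen SureFire after lysis.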
YjeE inh: displaces an ADP probe from E. coli YjeE (TsaE); Potency, µM; AID 605; purified YjeE enzyme, qHTS inhibition assay; P0AF67; actives 0.05% (n = 71,000)
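Fluorescence polarization of a BODIPY Texas Red–ADP probe (2 uM) bound to purified YjeE (10 uM) was read after 15 min room-temperature incubation with compounds. Loss of polarization marks inhibitors; ADP serves as titrated control.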
BRCT PPI green: blocks human BRCA1 BRCT binding to phosphopeptide, green readout | P38398 | BRCA1 BRCT-phosphopeptide binding, green fluorescence polarization | Potency, µM (titrated, usually from 76.9 µM), for inactives: top-dose activity change, negative = inhibition, actives largely listed as inhibitors | actives 0.05% (n = 75,000) | AID 875;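 further: potency means the concentration at half of the fitted maximal effect; plate controls were peptide without protein for full effect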
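Fluorescence polarization: His-tagged BRCT (~35 kDa BRCA1 C-terminus, 250 nM) bound to 100 nM fluorescein-labeled phosphorylated 10-aa BACH1 peptide, pH 7.3 phosphate buffer with DTT and Tween 20. Compounds incubated 12 min at room temperature; inhibition read as lowered polarization.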
15-hLO inh: inhibitors of human 15-lipoxygenase (ALOX15); P16050; actives 1.4% (n = 74,000); purified 15hLO-1, xylenol orange hydroperoxide absorbance; Potency, µM (doses to about 57.1 µM), without a hit: top-dose activity change, negative = inhibition, usual class: inhibitors; further: potency means the concentration at half of the fitted maximal effect; on the % scale 0 is the no-effect control and ±100 the full control effect; nearly all actives have a fitted effect of over 55% in size
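Purified human 15hLO-1 (40 nM) in 25 mM Hepes pH 7.5, 0.01% Triton X-100, preincubated 15 min RT with compound, then 50 uM arachidonic acid for 6 min. Hydroperoxide read by ferrous/xylenol orange, 30 min; 573/405 nm absorbance ratio gave progress.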
BRCT inh red: inhibitors of human BRCA1 BRCT-phosphoprotein interaction (red fluorophore). BRCT-phosphopeptide binding, red fluorescence polarization. actives 0.03% (n = 75,000). Potency, µM (titrated, usually from 76.9 µM), inactives show top-dose activity change, negative = inhibition, hits mostly inhibitors. P38398; further: on the % scale 0 is the no-effect control and ±100 the full control effect
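Rhodamine-labelled pBACH1 10-mer (100 nM) bound to BRCT domain (100 nM) at pH 7.3; compounds incubated 12 min room temperature, polarization read. Free peptide defines full inhibition; unlabelled decapeptide titrated as control.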
Numbers without * were called inactive; i = inactive; ? = inconclusive; · = not tested or not shown; ! = a repeat was not active; [ ] = another dose, or the depositor's remark. Sampled rows, rich in hits. Any-hit rate of the full collection: about 2.4%. The call rests on the fitted dose curve; in most records, active means well fitted curve in the direction sought with a large enough effect; inconclusive means small, poorly fitted or top-dose-only effect, or another doubt; inactive means no such curve, though single readings can be large; an effect the other way counts as inactive or inconclusive.

SMILES	Pol III holo inh	ERK AVP block	YjeE inh	BRCT PPI green	15-hLO inh	BRCT inh red
COc1ccccc1CNc1ccc(N2CCCCC2)cc1	0%	16µM*	i	0%	16µM*	0%
Cc1cc(C(=O)CSCCCn2c(=O)[nH]c3ccccc32)c(C)n1C	-8%	-30%	i	-4%	32µM*	-2%
O=c1c(-c2cccs2)nc2cncnc2n1Cc1ccc(F)cc1	-8%	10%	i	0%	6%	-2%
O=C(Nc1ccc(CN2CCOCC2)cc1)c1cc2ccccc2o1	-1%	25µM*	i	-3%	-9%	-3%
Nc1nc2sc3c(c2cc1C(=O)N1CCOCC1)CCCC3	-4%[11.4 µM]	?	i	-3%	3.2µM*	-3%
CN(C)Cc1ccccc1-c1cc(-n2ccnc2)ncn1	-1%	9%	i	-3%	13µM*	0%
C[N+](C)(C)CC(=O)N/N=C\c1c(O)ccc2ccccc12	-8%[11.4 µM]	12%[11.5 µM]	i	3%[15.4 µM]	30%[11.4 µM]	0%[15.4 µM]
CC(C)[C@@H](CC(=O)N[C@@H]1CCNC[C@H]1C(=O)N[C@H](CC(=O)N[C@@H](CCC(=O)O)CC(=O)O)Cc1c[nH]c2ccccc12)NC(=O)C[C@H](CO)NC(=O)[C@@H]1CCCC[C@H]1N	-9%	·	i	·	·	·
COC(=O)c1ccc(C)cc1	-5%	20%	i	-1%	-4%	1%
Brc1ccc(C2Nc3cccc4cccc(c34)N2)o1	-10%	?	i	-1%	10µM*	1%
COc1ccc(CCn2c(C)cc(C(=O)CSc3nnnn3C)c2C)cc1	4%	2%	i	-1%	5%	0%
O=C(Nc1ccccc1)C1=C(O)CC(c2ccoc2)CC1=Nc1ccccc1 (centres undefined)	1%[11.4 µM]	-3%	i	10%	4µM*	0%
COc1cccc(CNc2ccc(S(N)(=O)=O)cc2)c1OC	2%	-10%	i	1%	9%	1%
C[C@H]1CC[C@@H]2[C@@H](C)[C@H]3[C@H](C[C@H]4[C@@H]5CC=C6C[C@@H](O[C@]7(O[C@H]8O[C@@H](C)[C@@H](O)[C@@H](O)[C@@H]8O)C[C@@H](O[C@@H]8O[C@H](CO)[C@@H](O)[C@H](O)[C@@H]8O)[C@@H](O)[C@H](CO)O7)CC[C@]6(C)[C@H]5CC[C@@]34C)N2C1	-6%[25.6 µM]	32%[25.7 µM]	i	6%[34.4 µM]	0%[25.6 µM]	-1%[34.4 µM]
CC(=O)c1ccc(NC(=O)c2ccc(S(=O)(=O)N3CCCC3)cc2)cc1	-4%	8%	i	-2%	-3%	0%
COc1ccc2c(c1)O[C@@H]1c3ccc(OC)cc3OCC21 (some centres undefined)	·	5%	·	-1%[3.08 µM]	1%	1%
N#CCCn1c(=O)c(-c2ccc(F)cc2)nc2cnc(Oc3cccc(Cl)c3)nc21	-5%	-11%	i	5%	2%	-2%
Cc1ccc(N2CC(C(=O)N3CCN(c4ccccc4)CC3)CC2=O)cc1 (centres undefined)	-5%	-6%	i	0%	7%	0%
CCOc1ccccc1NC(=O)C1CCN(S(=O)(=O)c2cccc3cccnc23)CC1	-5%	-8%	i	0%	-6%	1%
Oc1c(I)cc(Cl)c2cccnc12	1%	13µM*!	i	-1%[3.08 µM]	23%[25.6 µM]	1%
Cc1cc(OCCCn2ccnc2)cc(C)c1Cl	-4%[11.4 µM]	25µM*	i	14%	17%[11.4 µM]	-3%
COc1ccc(-n2c(=O)c3c4c(sc3n3c(C)nnc23)CCCC4)cc1	2%	13%	i	2%	-12%	2%
COc1ccccc1CNc1ccnc(-c2cccc(C#N)c2)n1	3%	32µM*	i	-1%	-3%	1%
O=C(C1CCCCC1)N1CCCC(c2nc3c(nnn3Cc3ccccc3)c(=O)[nH]2)C1 (centres undefined)	0%	0%	i	7%	16µM*	-1%
COc1ccc(-c2nc3cnccn3c2Nc2ccc3c(c2)OCO3)cc1	11%	·	i	-1%	-10%	0%
SMILES	Pol III holo inh	ERK AVP block	YjeE inh	BRCT PPI green	15-hLO inh	BRCT inh red
CN(C)c1ccc(C(=S)NCc2ccco2)cc1	-1%	-15%	i	5%	25µM*	1%
OCCN1CCN(C(c2cccs2)c2ccc3cccnc3c2O)CC1 (centres undefined)	-6%	?	i	-2%	4µM*	-1%
CCOC(=O)C1=C(C)NC(=O)NC1/C(C)=C/c1ccccc1 (centres undefined)	-1%	32µM*	i	0%	-12%	-2%
Cc1ccc(-c2nnc(N3CCN(C(=O)c4ccco4)CC3)c3ccccc23)cc1	-3%	25µM*	i	-4%	-22%	1%
COc1ccc(NC(=O)N2CC[C@@]3(CCCN(C(=O)c4ccco4)C3)C2)cc1	-5%	-7%	i	-1%	1%	-2%
O=c1[nH]c2ccccc2n1CCCSCCCn1c(=O)[nH]c2ccccc21	-6%	32µM*	i	1%	-2%	0%
CC(=O)c1c(C)[nH]c(C(=O)OCCCCN2C(=O)c3ccccc3C2=O)c1C	-6%	13µM*	i	-2%	-1%	1%
O=S(=O)(O)c1cc(N=[N+]([O-])c2cc(S(=O)(=O)O)c3ccccc3c2)cc2ccccc12	-15%[11.4 µM]	-7%[11.5 µM]	i	0%[15.4 µM]	4µM*	-3%[15.4 µM]
CCCCCCN(C(=O)CCCCCN1C(=O)NC(C2CCCCC2)C(C(=O)OCc2ccccc2)=C1C)C(C(=O)NCCCC)c1ccc(OCC(=O)OC)c(C(=O)OC)c1 (centres undefined)	1%	12%	i	7%	?	0%
CC(c1ccccc1)N1CC(C(=O)N2CCN(c3ccccc3)CC2)CC1=O (centres undefined)	-3%	25µM*	i	-3%	-26%	-2%
COC(=O)c1ccc(CSc2nc(C(F)(F)F)c3c(c2C#N)CCC3)o1	-8%	?	i	4%	20µM*	-2%
CC(C)(C)C(=O)/C=C(N)/C=C/c1ccccc1	-14%	3%	i	-1%	-14%	0%
Cn1c(/N=C/c2c(O)ccc3ccccc23)nc2ccccc21	-8%[11.4 µM]	-13%	i	0%	4µM*	-1%
Cc1ccc(-c2nnc(N3CCN(C(=O)CN4C(=O)c5ccccc5C4=O)CC3)c3ccccc23)cc1	-6%	-7%	i	2%	?	0%
OCC1OC([S-])[C@H](O)C(O)C1O.[Au+] (some centres undefined)	·	?	·	-2%[3.08 µM]	?	32µM*
O=C(Nc1cccc(F)c1)N1CCC2(CC1)CCN(C(=O)c1cc(C(F)(F)F)cc(C(F)(F)F)c1)CC2	-3%	-4%	i	-4%	-10%	1%
